# An excerpt weighted towards active compounds, which were near 4.2% of everything screened.
# VDR inh: vitamin D3 receptor (human) inhibition | P11473 | VDR-SRC2-3 peptide fluorescence polarization, 2 h | Potency, µM, without a hit: max response, negative = inhibition, actives largely listed as inhibitors | 0.93% of 400,000 active
#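 Two reagent solutions held at 4 deg C in the dark were dispensed, compounds pinned at 23 nl, and the mixture incubated 2 h at room temperature. Read-out: fluorescence polarization of VDR–SRC2-3 peptide binding.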
# PLK1 PBD block: PLK1 (human) polo-box domain binding inhibition; Plk1 PBD binding of FITC phosphopeptide, fluorescence polarization; Potency, µM, inactives show max response, negative = inhibition, actives largely listed as inhibitors; 2.8% of 360,000 active; also: series mostly up to about 57 µM; nearly all actives have a fitted effect of over 65% in size
# 12-LOX inh: ALOX12 (human) lipoxygenase inhibition; P18054; purified 12hLO, xylenol orange hydroperoxide absorbance; Potency, µM (highest dose often 108 µM), without a hit: top-dose activity change, negative = inhibition, usual class: inhibitors; 1.1% of 580,000 active
# Target sequence (P18054 whole entry, looked up): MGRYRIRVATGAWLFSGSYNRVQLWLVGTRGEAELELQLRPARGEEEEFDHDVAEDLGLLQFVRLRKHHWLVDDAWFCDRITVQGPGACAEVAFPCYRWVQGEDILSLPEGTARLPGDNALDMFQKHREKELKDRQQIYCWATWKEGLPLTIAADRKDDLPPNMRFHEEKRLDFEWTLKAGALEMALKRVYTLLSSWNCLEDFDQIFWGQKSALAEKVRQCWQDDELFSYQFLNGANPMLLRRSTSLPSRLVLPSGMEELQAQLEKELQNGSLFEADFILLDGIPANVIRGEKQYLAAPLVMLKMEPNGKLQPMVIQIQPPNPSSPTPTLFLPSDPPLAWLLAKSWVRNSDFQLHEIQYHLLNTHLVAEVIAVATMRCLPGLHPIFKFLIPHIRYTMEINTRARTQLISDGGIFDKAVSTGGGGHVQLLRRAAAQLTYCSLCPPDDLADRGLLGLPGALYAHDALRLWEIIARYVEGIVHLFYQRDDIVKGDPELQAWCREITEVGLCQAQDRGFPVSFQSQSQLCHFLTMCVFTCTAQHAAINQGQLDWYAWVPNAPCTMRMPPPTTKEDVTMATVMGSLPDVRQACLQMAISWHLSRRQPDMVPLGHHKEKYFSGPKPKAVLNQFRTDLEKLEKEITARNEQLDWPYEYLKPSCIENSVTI
#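 Purified human 12hLO (150 nM final) in 25 mM Hepes, 0.01% Triton X-100, pH 7.0 was preincubated 15 min at room temperature with compound. Then 40 uM arachidonic acid was added, 30 min. Hydroperoxide was read by Fe-XO absorbance ratio 573/405 nm.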
# Sfp inh: inhibitors of Bacillus subtilis Sfp phosphopantetheinyl transferase; Q9F4F7; Biochemical Sfp PPTase activity, qHTS; Potency, µM, for inactives: largest response in the series, negative = inhibition, most hits filed as inhibitors; 3.5% of 310,000 active; AID 1490;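 also: the enzyme is Sfp with the accession as filed and its product quenches rhodamine fluorescence; 0% = enzyme reaction without inhibitor and -100% = no enzyme wells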
#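 Fluorescence-quenching assay with 15 nM Sfp, 5 uM rhodamine-CoA and 12.5 uM BHQ-2-labelled ybbR peptide in pH 7.6 Hepes/MgCl2 buffer. Enzyme was pre-incubated with compound for 15 min at room temperature. Rate was taken from the 30-min fluorescence change (525/598 nm).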
# Active calls of the source: *; ? = inconclusive; . = no result given; ! = a repeat was not active; [ ] = dose if it differs, or a comment. Calls follow the shape of the dose curve; as a rule, active = well fitted curve in the direction sought with a large enough effect; inconclusive = small, poorly fitted or top-dose-only effect, or another doubt; inactive = no such curve, though single readings can be large; an effect the other way counts as inactive or inconclusive. Unless noted, % is scaled to controls: 0 for no effect and ±100 for the full control effect; potency is read from the fitted curve at half-maximal effect.
SMILES,VDR inh,PLK1 PBD block,12-LOX inh,Sfp inh
COc1ccc(S(=O)(=O)N(C)CC(=O)Nc2ccccc2SC)cc1,-26%,-8%,-3%,-9%
COC(=O)C1=C(C)N(Cc2ccccc2)C(=S)NC1c1ccc(-c2ccccc2)cc1 (stereo not given),.,.,22µM*,.
Cc1ccc(/C=C/C(=O)N2CC(=O)Nc3ccccc32)o1,-10%,-19%,-25%,7.1µM*
COc1ccc(OCCN2CCC(C(=O)NC(c3ccc(C)cc3)c3ccccn3)CC2)cc1 (stereo not given),.,1%,-23%,.
COc1ccc(NC(=S)N/C(=N/S(=O)(=O)c2ccc(C)cc2)c2ccccc2)cc1,-9%,-28%,?,50µM*
CCSc1nc(-c2ccco2)ccc1C#N,-5%,?,6.3µM*,-5%
Cc1cc(Br)c2[nH]cc(CCNC(=O)c3ccco3)c2c1,-12%,-8%,-4%,10%
Cc1ccc(S(=O)(=O)/C=C/C#N)cc1,11µM*,.,?,2.8µM*
N#Cc1ccc(N2C(=O)[C@@H]3C(C(=O)c4ccc5ccccc5n4)=NN[C@@H]3C2=O)cc1,-30%,-7%,-4%,-16%
CC(=O)c1cccc(-n2c(CCC(=O)O)ccc2-c2cccs2)c1,-23%,-26%,?,8.9µM*
Cc1cc(Cl)ccc1OCC(=O)N1CCC([C@@H]2CNC[C@H]2CO)CC1,.,.,35%,.
c1ccc(-c2noc(-c3cncnc3N3CCN(c4ccccc4)CC3)n2)cc1,.,.,-1%,.
Cc1c(C(=O)N(Cc2ccccc2)C(C)C)oc2ccc(S(=O)(=O)N3CCOCC3)cc12,-12%,30µM*,0%,7%
CC(C)(C)c1cc(CCC(=O)NCc2cccnc2)cc(C(C)(C)C)c1O,15%,-4%,-2%,22µM*
CO/N=C/c1ccc(Oc2ccc(C)cc2)c([N+](=O)[O-])c1,28µM*,12µM*,-5%,-10%
Cc1ccc2[nH]c(=O)c(CN(Cc3cccnc3)Cc3nnnn3CCN3CCOCC3)cc2c1,3%,4.7µM*,-9%,8%
CCn1nc(C(=O)OCC(=O)c2ccc3c(c2)NC(=O)CO3)c2ccccc2c1=O,.,.,2%,.
N#CC1=C(C2CC2)CC(c2ccccc2)C(C#N)=C1N (stereo not given),-4%,-24%,?,4%
COc1ccc(CCN2CC(C(=O)NCCc3cnn(C)c3)CCC2=O)cc1 (stereo not given),?,12µM*,0%,-1%
CCOC(=O)c1c(N)c2cc([N+](=O)[O-])ccc2n1C,-17%,-20%,62%,10%
CCOC(=O)c1c(-c2ccccc2)csc1NC(=O)CSc1nnc(C)s1,-10%,1%,-3%,1%
CCOC(=O)N1CCC(N2CCN(Cc3ccccc3)C(CCO)C2)CC1 (stereo not given),3%,-6%,-3%,0%
Cn1c(=O)n(C)c2cc(/C=C3/NC(=O)N(Cc4ccccc4)C3=O)ccc21,4%,0%,-8%,15%
N#C/C(=C\c1ccc(OCC(=O)O)cc1)C(=O)N1CCOCC1,.,.,-10%,.
COc1ccc2[nH]c(=O)c(CN(C(=O)c3ccccn3)c3ccccc3)cc2c1,-2%,-8%,-5%,1%
SMILES,VDR inh,PLK1 PBD block,12-LOX inh,Sfp inh
CCOC(=O)c1c(C)n(S(=O)(=O)c2ccc(C)cc2)c2ccc(O)c(C(=O)O)c12,-5%,-27%,56µM*,-15%
COc1ccc(OC)c2c1C(=O)c1ccccc1C2=O,11%,11µM*,-5%,40µM*
O=C(Nc1csc([N+](=O)[O-])c1)Nc1ccccc1Cl,18%,-4%,0%,2%
COc1ccc(C(=O)N2CCc3nc(C4CC4)nc(-c4ccc(Cl)cc4)c3CC2)cc1,.,.,17%,.
COc1ccc(NS(=O)(=O)c2ccc(NC(=S)NC(=O)c3cccc(F)c3)cc2)nn1,1%,?,40µM*,-20%
CCOC(=O)c1cc(S(=O)(=O)N2CCN(c3ccc(C)cc3C)CC2)[nH]n1,-5%,.,-28%,.
CCn1cc(/C=C(/C#N)S(=O)(=O)c2ccccc2)cn1,-1%,-1%,5%,-9%
CCOC(=O)CC(=O)CSc1nc(-c2ccccc2)cc(-c2ccccc2)c1C#N,-15%,-10%,2%,-11%
O=C(O)c1cccc(-c2cnccn2)c1,.,.,0%[12.5 µM],.
Cc1cc2nc(-c3ccc(SCC(=O)NC(C)C)nc3)[nH]c2cc1C,.,.,.,-18%
S=C1SCN(Cc2ccccc2)CN1Cc1ccccc1,16%,0%,7%,-10%
O=c1cc(N2CCCCC2)c(-c2ccccc2)nn1Cc1ccc(Cl)cc1,5%,-3%,?,?
CCN1CCN(c2cc(C)c3cc(NC(=O)/C=C/c4cccc(Cl)c4)ccc3n2)CC1,26%,.,?,.
COC(=O)c1c(C)sc(-c2c(-c3ccc4c(c3)OCCO4)[nH]c3c2c(=O)[nH]c(=O)n3C)c1O,2%,.,-20%,.
COc1ccc(-c2n[nH]c(=S)n2N)c(OC)c1,0%,8.4µM*,?,35µM*
O=C(CSc1ncccc1-c1nc2ccccc2[nH]1)NCc1ccco1,?,19µM*,14µM*,40µM*
Cc1cc(-n2c(C)cc(C(=O)CSc3ccccn3)c2C)no1,-15%,17µM*,-24%,.
CCOc1ccc2c(c1)nc(SCC(=O)c1ccc(Br)s1)n2C,89µM*,30µM*,?,32µM*
CCn1c(-c2ccco2)nc2ccccc21,-8%,-20%,0%,40µM*
COC(=O)Cc1ccc(NC(=S)NC(C)(C)C)cc1,2%,-8%,-3%,1%
O=S(=O)(Nc1nc2ccc(S(=O)(=O)N3CCCCC3)cc2s1)c1ccccc1,-4%,?,?,-18%
CC(C)CC(C)NNC(=O)c1cc2ccccc2[nH]1 (stereo not given),-1%,1%,-2%,3%
O=C(CCc1ccc(S(=O)(=O)NCc2ccccc2)cc1)N1CCN(Cc2ccc3c(c2)OCO3)CC1,-9%,-7%,0%,1%
Cc1onc(-c2ccccc2Cl)c1C(=O)OCC(=O)N1CCC(C)CC1,2%,-6%,7%,.
O=c1cc(N2CCOCC2)oc2c(-c3ccccc3F)nccc12,.,.,10%[176 µM],.
COC(=O)c1cccc(Cn2nc(C)c([N+](=O)[O-])c2C)c1,-29%,21µM*,-3%,7%
Clc1cccc(CSc2ccc(-c3ccco3)nn2)c1,?,-12%,-16%,35µM*

# Bioassay records from PubChem BioAssay.
